Most compounds without a hit are left out; they make up all but 21% or so of the library.
IL1B secr inh – inhibitors of inflammasome signaling (IL-1 beta secretion) | THP-1 LPS/ATP IL-1B secretion, AlphaLISA, 16 h; active compounds read low | 4.7% of 360,000 active | activity change, % at 57.5 µM | AID 743279; in the data active = activity change below about -50%; inconclusive = mostly about -30% to -49%
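THP-1 cells pretreated 1 hr with compounds (up to 57.5 uM final), then stimulated with LPS (250 ng/mL final) plus ATP (1.25 mM final); secreted IL-1B measured by AlphaLISA after 16 hr, decreased signal indicating inhibition.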
Gal4-VP16 FLuc – counter-screen for ROR gamma inhibitors: Gal4-VP16 reporter | Drosophila S2 Gal4-VP16 UAS-luciferase, luminescence, 20 h | Potency, µM (doses to about 53.6 µM), for inactives: at the top dose activity, negative = inhibition, hits mostly inhibitors | 3.5% of 310,000 active;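 note: Gal4-VP16 expression switched on by copper sulfate through the metallothionein promoter; potency is the fitted concentration of half-maximal effect; nearly all actives have a fitted effect of over 50% in size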
TDP1 cell CPT – growth inhibition of DT40 Tdp1-/-;hTDP1 cells with camptothecin (screen for TDP1 inhibitors); chicken DT40 Tdp1-/-;hTDP1 cells + 20 nM CPT, ATP luminescence, 48 h; Potency, µM (doses to about 46.2 µM), inactives show at the highest dose activity change, negative = growth inhibition, most hits filed as inhibitors; 12% of 420,000 active; AID 686979; note: potency is the fitted concentration of half-maximal effect; nearly all actives have a fitted effect of over 55% in size
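Cell growth measured by CellTiter-Glo luminescence after a minimum 48 h, 37 C compound exposure with 20 nM CPT in Tdp1-knockout DT40 cells stably expressing hTDP1, seeded 400/well; qHTS titration format.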
RORg inh – blocks mouse ROR gamma transcriptional activity. Drosophila S2 Gal4-RORgamma UAS-luciferase reporter, 20 h. Potency, µM (top dose mostly 53.6 µM), for inactives: top-dose activity change, negative = inhibition, usual class: inhibitors. 5.4% of 310,000 active; note: potency is the fitted concentration of half-maximal effect; nearly all actives have a fitted effect of over 60% in size
Target sequence (P51450 whole entry, looked up, the tested form may be a part): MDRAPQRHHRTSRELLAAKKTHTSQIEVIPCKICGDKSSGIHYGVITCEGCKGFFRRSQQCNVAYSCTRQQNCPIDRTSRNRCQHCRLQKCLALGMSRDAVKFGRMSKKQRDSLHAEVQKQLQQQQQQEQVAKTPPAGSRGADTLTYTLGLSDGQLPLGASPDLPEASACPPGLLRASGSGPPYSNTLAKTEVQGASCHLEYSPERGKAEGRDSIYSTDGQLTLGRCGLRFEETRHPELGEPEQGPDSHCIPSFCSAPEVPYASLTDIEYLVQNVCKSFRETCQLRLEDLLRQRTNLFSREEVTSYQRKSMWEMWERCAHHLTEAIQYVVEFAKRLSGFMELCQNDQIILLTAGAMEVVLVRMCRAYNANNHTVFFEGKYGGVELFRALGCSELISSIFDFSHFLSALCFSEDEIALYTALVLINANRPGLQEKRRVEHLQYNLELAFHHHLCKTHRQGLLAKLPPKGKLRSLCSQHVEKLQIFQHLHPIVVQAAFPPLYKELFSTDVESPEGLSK
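ROR gamma transcriptional activity was tracked as Gal4-UAS luciferase output in stably transfected Drosophila Schneider cells, with compound added 1 hr before 700 uM copper sulfate induction and a 20 hr ambient-temperature incubation.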
DT40 TDP1 no CPT – qHTS for Inhibitors of human tyrosyl-DNA phosphodiesterase 1 (TDP1): qHTS in cells in absence of CPT; DT40 Tdp1-/- hTDP1 cells, no CPT, ATP luminescence, 48 h; Potency, µM (top dose mostly 46.2 µM), for inactives: at the top dose activity change, negative = growth inhibition, usual class: inhibitors; 15% of 420,000 active; note: potency is the fitted concentration of half-maximal effect; nearly all actives have a fitted effect of over 55% in size
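DT40 Tdp1-/-;hTDP1 cells, no CPT (DMSO vehicle only), 400 cells/well; compounds pin-transferred; ≥48 hr, 37 °C; CellTiter-Glo 30 min RT dark, luminescence read.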
ELG1 repair inh – blocks ELG1-dependent DNA repair in HEK293T cells; 2.3% of 330,000 active; AID 504467; HEK293T ELG1-luciferase reporter, luminescence, 16 h; DNA damage induced by 5-fluorouridine; Potency, µM (top dose mostly 46.1 µM), without a hit: top-dose activity change, negative = inhibition, usual class: inhibitors; note: potency is the fitted concentration of half-maximal effect; nearly all actives have a fitted effect of over 55% in size
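DMSO vehicle served as the neutral condition. Each well held 2,000 cells given 5-fluorouridine plus compound; after 16 hr at 37 °C/5% CO2, ONE-Glo was added and luciferase measured 30 min later.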
An asterisk follows results filed as active; ? = inconclusive; . = no result shown; [ ] = dose if it differs, or a comment. Unless noted, calls come from the whole dose curve; as a rule, active = well fitted curve in the direction sought with a large enough effect; inconclusive = small, poorly fitted or top-dose-only effect, or another doubt; inactive = no such curve, though single readings can be large; an effect the other way counts as inactive or inconclusive. % is set by controls: 0 for no effect and ±100 for the full control effect.

SMILES	IL1B secr inh	Gal4-VP16 FLuc	TDP1 cell CPT	RORg inh	DT40 TDP1 no CPT	ELG1 repair inh
S=C1NC2(CCCC2)N=C1c1ccccc1	13	-3%[10 µM]	0%	5µM*	-2%	13%
COc1ccc(C(CC(=O)Nc2cc(C)ccn2)N2Cc3ccccc3C2=O)cc1 (stereo unspecified)	13	1%	?	13%	13µM*	-17%
Cc1cccc(C(=O)N(Cc2nc3ccccc3c(=O)[nH]2)C2CCCC2)c1	-19	0%	?	28%	26µM*	?
CCc1ccc(C(=O)CSc2nc(-c3ccccc3)nc3c2CCCC3)cc1	.	.	4%	.	-11%	.
COc1cc(NC(=O)COC(=O)C2CC(O)CN2S(=O)(=O)c2ccc(Cl)cc2)c(C)cc1[N+](=O)[O-] (stereo unspecified)	22	.	9%	.	4%	.
Nc1cccc2[nH]cnc12	.	.	-5%	.	0%	.
Nc1ccc(S(=O)(=O)NC2(C(F)(F)F)NC(=O)N(c3ccc(F)cc3)C2=O)cc1 (stereo unspecified)	12	3%	13%	3%	1%	-1%
FC(F)(F)c1cccc(Sc2nc(-c3ccccc3)nnc2C(F)(F)F)c1	-118*	?	8.2µM*	3.5µM*	12µM*	-4%
OC(C[n+]1cccc(Br)c1)c1ccccc1 (stereo unspecified)	.	.	-12%	.	-17%	.
CC(C)N(C(=S)NC1CC2CCC1C2)c1ccccc1 (stereo unspecified)	41	-7%	?	?	?	3%
CC(=O)Nc1ccc(Sc2ncnc3scc(-c4ccccc4)c23)cc1	?	1%	11%	42%	5%	1%
CCN(CC)S(=O)(=O)c1cccc(-c2nn(-c3ccccc3)cc2/C=C(\C#N)C(=O)NCc2ccco2)c1	34	2%	?	8%	?	?
Cc1onc(-c2c(F)cccc2Cl)c1C(=O)NC1CC1	10	-3%	-11%	16%	4%	-3%
Cc1nc2ccccn2c(=O)c1NC(=O)c1ccc(C(F)(F)F)cc1	.	.	-25%	.	?	.
CCN1CCCC1Cn1c(-c2ccccc2)nc2c(N(CCOC)CCOC)nc(C)nc21 (stereo unspecified)	.	-2%	.	-20%	.	.
Fc1ccc(Nc2ccnc(Nc3ccc(F)cc3)n2)cc1	-94*	?	16µM*	36%	18µM*	?
O=C(CCC1CCN(C(=O)C2CC=CCC2)CC1)Nc1ccccc1 (stereo unspecified)	18	.	?	.	21µM*	.
O=C(Nc1nnc([C@@H]2C[C@H](O)[C@@H](CO)O2)s1)Nc1ccccc1Oc1ccccc1	0	.	?	.	?	.
COc1cc2nc(NCCc3ccc(Cl)cc3)n3nc(-c4ccccc4)nc3c2cc1OC	.	.	-25%	.	?	.
COc1cc(CNn2c(C)n[nH]c2=S)cc(Br)c1OCc1ccc(F)cc1	9	-2%	2%	10µM*	-2%	-16%
COc1cccc(NC(=O)C2C3C=CC4(O3)C2C(=O)N(CCCN2CCCCC2)C4C(=O)NC2CCCCC2)c1 (stereo unspecified)	-4	8%	18%	-29%	?	-8%
CC(NC(=O)Cc1ccc(-c2ccccc2)cc1)c1ccccc1 (stereo unspecified)	-22	-11%	26µM*	12%	?	-13%
Cc1cc(C)n2nc(-c3ccc(F)cc3)nc2n1	25	0%	-17%	8%	-11%	?
CC(C)(C)C(=O)NC1=NCCS1	14	-14%	-5%	-20%	9%	1%
CC12CCC(=O)N1C(C(=O)N1CCN(c3cccc(Cl)c3)CC1)CS2 (stereo unspecified)	23	.	-24%	.	-17%	-17%
SMILES	IL1B secr inh	Gal4-VP16 FLuc	TDP1 cell CPT	RORg inh	DT40 TDP1 no CPT	ELG1 repair inh
Cc1ccc(S(=O)(=O)N2CCCN(S(=O)(=O)c3ccc(C)c(C)c3)CC2)cc1C	0	10%	23µM*	-13%	18µM*	0%
Cc1cc(N)n2ncc(-c3ccc(F)cc3)c2n1	-6	-22%	-13%	38%	0%	?
CNc1ccnc(-c2c(C)noc2C)n1	.	0%	6%	-34%	-5%	.
COc1cc(/C=N/NC(=O)CSc2cc(C)c(Br)cc2C)ccc1O	-1	-11%	?	21%	?	16µM*
Cc1cccc(NC(=O)COc2ccc3oc4c(c3c2)CCCC4)c1	.	.	16µM*	.	18µM*	.
CC1(C)N=C(c2ccccc2)C(=O)N1	8	0%	-1%	-2%	5%	3%
O=C(CCc1nc2ccccc2c(=O)[nH]1)Nc1cccc(S(=O)(=O)N2CCCCC2)c1	-3	.	?	.	21µM*	-21%
CC1CCCN(Cc2csc(N)n2)C1 (stereo unspecified)	-13	3%	1%	-9%	-2%	6%
C#CCN(C[C@@H]1[C@@H](OC(=O)NCC2CCCCC2)[C@@H](OC(=O)NCC2CCCCC2)Cn2c(=O)n(CCCCCC)c(=O)n21)S(=O)(=O)c1ccc(C)cc1	-12	.	?	.	6.5µM*	.
COc1ccc(N2CCN(c3ncnc4c3[nH]c3ccccc34)CC2)cc1	-30	7.1µM*	3.7µM*	?	2.3µM*	.
COc1ccc(-n2cc(CNC3CCC(O)CC3)c(-c3cccc(F)c3)n2)cc1 (stereo unspecified)	-28	-14%	21µM*	3%	21µM*	9%
CC(C)CC1C(=O)N(Cc2cn(CCC3OCCCO3)nn2)CCS(=O)(=O)N1Cc1ccc(-c2cccc(N(C)C)c2)cc1 (stereo unspecified)	21	.	11%	.	10%	.
Cc1ccc(OCC(=O)Nc2cccc(S(=O)(=O)N3CCCCCC3)c2)c([N+](=O)[O-])n1	-4	-17%	?	24%	16µM*	?
Cc1cc(C(=O)Nc2cccc(NC(=O)c3ccco3)c2)ccc1[N+](=O)[O-]	-79*	0%	?	?	?	?
COC(=O)c1c[nH]c2c1-c1cc(C(=O)OCc3ccccc3)n(S(=O)(=O)c3ccc(C)cc3)c1C(=O)C2=O	-17	.	0.58µM*	.	0.58µM*	.
COCCCn1c(=O)c2ccccc2n(CC(=O)Nc2ccc3c(c2)OCCO3)c1=O	-5	2%	3%	-8%	0%	0%

High-throughput results from PubChem.
